Screening data as filed in PubChem BioAssay.
Many of the other results were omitted from the sample, so hits are more common in it than they were.
ROS inducer: inducers of reactive oxygen species in cancer cells; U2OS ROS induction, H2DCF-DA fluorescence; ROS induction (% of piperlongumine), % at 10 µM; 2% of 46,000 active; in the data active = ROS induction above about 79%, passing the limit was not always enough; inconclusive = no clear call, values can overlap the other calls
NOMO-1 viab: STK33 inhibitor candidate reducing NOMO-1 cell viability. NOMO-1 AML viability, CellTiter-Glo luminescence, 72 h. 7.5% of 37,000 active. inhibition, % (concentration not given with the values); in the data active = inhibition above about 80%; inconclusive = no clear call, values can overlap the other calls
PD-1 reverse act: activators reversing PD-1 mediated T-cell inhibition. 29,000 tested, under 10 active. activation, % (concentration not given with the values). primary human CD4 T cells, PD-L1 beads, CellTiter-Glo 96 h; call rule not given here
A number is an active result; i = inactive; ? = inconclusive; nt = not tested or not shown.

SMILES	ROS inducer	NOMO-1 viab	PD-1 reverse act
COC(=O)CSc1nnc(-c2cccs2)n1-c1ccc(Cl)cc1	i	101.0	i
CN1CCc2cccc3c2[C@H]1Cc1ccc(O)c(O)c1-3	i	113	nt
C[C@H]1CN([C@@H](C)CO)C(=O)c2cccc(NC(=O)Nc3ccc(C(F)(F)F)cc3)c2O[C@@H]1CN(C)C(=O)Nc1ccc(C(F)(F)F)cc1	i	88	i
CCOC(=O)Cn1c(C)c(Sc2ccccc2)c2ccccc21	i	i	i
O=C(COC(=O)c1c(C(F)(F)F)cccc1C(F)(F)F)c1ccc(Cl)cc1	i	111	i
C=CCNC(=S)N1CCN(C(c2ccccc2)c2ccccc2)CC1	i	nt	nt
CCOC(=O)c1cnc2c(c(C3CC3)nn2C)c1N1CCOCC1	i	i	i
Cc1ccc(NC(=O)CN(c2ccc(Cl)c(C(F)(F)F)c2)S(C)(=O)=O)cc1Cl	nt	i	nt
C[C@H](CO)N1C[C@H](C)[C@H](CN(C)Cc2ccc(C(F)(F)F)cc2)Oc2c(NC(=O)Nc3cccc4ccccc34)cccc2C1=O	i	112	i
S=C(NC1CCCCC1)Sc1ccc(Cl)cc1	i	122	i
C[C@H](CO)N1C[C@H](C)[C@H](CN(C)Cc2ccc(Oc3ccccc3)cc2)Oc2ccc(N(C)C)cc2CC1=O	i	i	i
C[C@H](CO)N1C[C@H](C)[C@@H](CN(C)CC2CCCCC2)Oc2c(NC(=O)Nc3ccc(C(F)(F)F)cc3)cccc2C1=O	i	121	i
CC(C)(C)c1cc(-c2cccs2)c(C#N)c(SCC(=O)Oc2ccccc2)n1	i	i	i
COc1cc(NC(=O)COc2ccccc2[N+](=O)[O-])ccc1NC(=O)c1cccs1	132.1	i	i
Fc1ccc(CN(C(=S)Nc2ccccc2F)C2CCCCC2)cc1	i	nt	nt
C[C@@H]1CN([C@H](C)CO)C(=O)Cc2cc(NC(=O)C3CCCCC3)ccc2O[C@H]1CN(C)Cc1ccc(Cl)c(Cl)c1	i	?	i
COc1ccc(OCc2nnc3n2N=C(c2ccc(OC)c(OC)c2)C(c2ccccc2)S3)cc1 (centres undefined)	99	i	i
C[C@@H]1CCCCO[C@@H](CN(C)S(=O)(=O)c2ccccc2)[C@@H](C)CN([C@H](C)CO)C(=O)c2cc(NS(=O)(=O)c3ccc(F)cc3)ccc2O1	206	i	i
CN(Cc1ccccc1)C(=O)c1ccccc1Cl	i	nt	nt
O=C(CSc1ncccn1)Nc1ccc(Cl)cc1	i	i	i
COc1ccc(NC(=O)Nc2ccc3c(c2)C(=O)N([C@@H](C)CO)C[C@H](C)[C@@H](CN(C)Cc2ccc(Oc4ccccc4)cc2)O3)cc1	i	i	i
COc1ccc(-c2nnc3ccc(SCC(N)=O)nn23)cc1	i	nt	nt
CCOc1ccc2c(c1)[nH]c(=S)n2C	i	nt	nt
Cc1cc(C(=O)Nc2cccc3c2O[C@H](CN(C)Cc2ccc(C(=O)Nc4ccccc4N)cc2)[C@@H](C)CN([C@H](C)CO)C3=O)n(C)n1	130	i	i
C[C@H]1CN([C@@H](C)CO)C(=O)c2cccc(NC(=O)Nc3ccc(C(F)(F)F)cc3)c2O[C@H]1CN(C)C(=O)Nc1ccc2c(c1)OCO2	i	92	nt
SMILES	ROS inducer	NOMO-1 viab	PD-1 reverse act
Cc1ccc(CN2C(=O)CSc3ccc(C(=O)NCC4CCCO4)cc32)cc1 (centres undefined)	i	nt	nt
C[C@@H]1CN([C@H](C)CO)C(=O)c2cc(NC(=O)CCCCCC(=O)Nc3ccccc3N)ccc2O[C@@H]1CN(C)Cc1ccc(Oc2ccccc2)cc1	i	nt	nt
C[C@H]1CN([C@@H](C)CO)C(=O)c2cccc(NC(=O)c3nc4ccccc4s3)c2O[C@H]1CN(C)Cc1ccc(C(=O)Nc2ccccc2N)cc1	172	127	i
COc1ccc(S(=O)(=O)Nc2ccc3c(c2)C(=O)N([C@@H](C)CO)C[C@@H](C)[C@H](CN(C)Cc2ccc(C(=O)Nc4ccccc4N)cc2)O3)cc1	i	i	i
O=S(=O)(Nc1ccccc1Oc1ccccc1)c1ccc(-c2ccon2)s1	i	nt	nt
C[C@@H]1CN([C@@H](C)CO)C(=O)c2cccc(NC(=O)Nc3ccc(C(F)(F)F)cc3)c2O[C@@H]1CN(C)Cc1ccc(-c2ccccc2)cc1	i	125	nt
CN1CCN(c2ccc(NS(=O)(=O)c3cccc4nonc34)cc2)CC1	i	nt	nt
Cc1ccc(N2C(=O)CC(Cc3ccccc3)C2=O)cc1 (centres undefined)	i	nt	nt
COc1ccc(S(=O)(=O)N(C)C[C@@H]2Oc3ccc(NC(=O)Nc4ccc(C(F)(F)F)cc4)cc3CC(=O)N([C@@H](C)CO)C[C@@H]2C)cc1	i	102	i
Cc1ccc(S(=O)(=O)Nc2ccc3c(c2)CC(=O)N([C@@H](C)CO)C[C@H](C)[C@@H](CN(C)Cc2ccccc2)O3)cc1	i	91	i
CN(C)CCCN1C(=O)C2C3C=CC(C3)C2C1=O (centres undefined)	i	nt	nt
CC(Oc1ccccc1-c1ccccc1)c1n[nH]c(=S)n1-c1ccccc1 (centres undefined)	i	i	i
CC1(C)CC(=O)C2=C(C1)NC(Nc1nc3ccccc3o1)=NC2c1ccccc1 (centres undefined)	i	nt	nt
COC(=O)C1=C(O)/C(=C/c2ccc(CNS(=O)(=O)c3ccccc3)o2)N=C1C	i	nt	nt
Cc1c(C(=O)O)oc2ccc(S(=O)(=O)NCCc3ccccc3)cc12	i	nt	nt
COc1cccc2cc(C(=O)NCc3ccccn3)c(=O)oc12	i	i	i
CC1(C)CC(=O)c2cc(OCC(=O)NC3CCCC3)ccc2O1	i	nt	nt
COc1ccc(C(=O)NCc2c(-c3ccccc3)noc2C)cc1	i	nt	nt
C[C@H](CO)N1C[C@H](C)[C@@H](CN(C)Cc2ccc(C(=O)O)cc2)Oc2c(NC(=O)Nc3ccccc3)cccc2C1=O	i	i	nt
c1ccc2[nH]c(Nn3cnnc3)nc2c1	i	nt	nt
COc1ccc(CN(C)C[C@H]2Oc3ccc(NC(=O)Nc4ccc(OC)cc4)cc3CC(=O)N([C@@H](C)CO)C[C@H]2C)cc1	i	i	nt
C[C@H]1CN([C@@H](C)CO)C(=O)Cc2cc(NC(=O)CCC(F)(F)F)ccc2O[C@H]1CN(C)CC1CCCCC1	99	i	i
O=C(OCCn1ncc2ccccc2c1=O)c1cccs1	i	i	i
O=C(NCC(O)CO)[C@]1(CCS(=O)(=O)c2ccccc2)N=C(c2ccc(OCCCO)cc2)O[C@@H]1c1ccccc1 (some centres undefined)	i	nt	nt
C[C@H](CO)N1C[C@H](C)[C@H](CN(C)CC2CC2)Oc2c(NC(=O)Nc3ccc(C(F)(F)F)cc3)cccc2C1=O	i	i	i
CSc1nc2c(Cl)cccc2c2c1c(=O)[nH]n2C	i	nt	nt
COCc1cc(O)c(O)c(O)c1-c1c(COC)cc(O)c(O)c1O	i	97	i
